# Only some compounds are listed: those with a hit (about 3.9% of all), similar ones and a draw of the others.
# NSD2 HMT inh: blocks human histone methyltransferase NSD2; O96028; NSD2 peptide methylation, AlphaScreen, 120 min; inhibition, % at 12.5 µM; 310,000 tested, 0.54% active; AID 743445; in the data active = inhibition above about 50%
# ALR inh: human ALR oxidase inhibition via reduced H2O2 | P55789 | purified ALR, DTT oxidation, H2O2 HRP-luminol luminescence | inhibition, % (no concentration beside the values) | 290,000 tested, 3.8% active;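 active = mean replicate inhibition above about 79%, with every replicate also reaching it, limit read from the data; inconclusive = only one of the two criteria met; inactive = mean below limit and not every replicate reaching it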
# SUMO Mot1 rescue: SUMOylation pathway inhibition by Mot1-301 growth rescue. 320,000 tested, 1% active. S. cerevisiae Mot1-301 growth rescue, ATP luminescence, 38.5C; percent above DMSO median, 100 means doubled. growth rescue, % at 18.8 µM. AID 2716;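 active = every valid replicate shows activation above 250% relative to neutral control wells; inactive = the rest, any valid replicate at or below 250%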;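 also: OY570 slx delta 5 strain wells were the positive control but not used for scaling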
# Glyco luc inh: blocks N-linked glycosylation in D54 reporter cells | reporter increase, % at 12.5 µM | 360,000 tested, 0.23% active | D54 ERlucT glycosylation luciferase reporter, 24 h; percent of 100 nM tunicamycin response | AID 588692;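 active = mean luciferase reporter signal, scaled so untreated is 0 and the glycosylation-blocking control 100, at or above a set limit in every replicate; inconclusive = mean reaches the limit but not every replicate does; inactive = mean below the limit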;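 also: luciferase carries N-glycosylation sites so blocking glycosylation raises the light; 0% = median of neutral control wells and 100% = median of 100 nM tunicamycin wells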
# CDK5 inh: inhibitors of human CDK5/p35 kinase. inhibition, % at 10 µM. 330,000 tested, 0.01% active. AID 488839. Recombinant CDK5/p35, ADP-Glo luminescence, 60 min. Q00535+Q15078;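 active = highest replicate inhibition of at least 50% and at least 75% of replicates reaching 50%; inconclusive = only one of the two criteria met; inactive = both criteria failed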;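 also: plate controls were DMSO neutral control for no effect and GW8510 at 10 µM for full effect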
# CASP6 VEID inh: inhibitors of human caspase-6 | inhibition, % at 12.5 µM | AID 686996 | purified caspase-6, Z-VEID-R110 cleavage fluorescence | 350,000 tested, 0.53% active;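 active = mean inhibition across replicates at least about 35%, with every replicate also reaching that limit, limit read from the data; inconclusive = only one of the two criteria met; inactive = neither criterion met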;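 also: 0% = median of neutral control wells and 100% = no fluorescence left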
# * hit, by the source's call; i = inactive; ? = inconclusive; . = no result shown.
SMILES,NSD2 HMT inh,ALR inh,SUMO Mot1 rescue,Glyco luc inh,CDK5 inh,CASP6 VEID inh
O=C(C1CCOCC1)N1[C@H](CO)[C@H]2c3ccccc3NC[C@H]21,.,.,.,.,.,2
CC(C)Oc1ccc(CNC(=O)c2ccc3c(c2)N(C)CCS3)cc1,.,12,9,-2,0,-1
Cc1nc(SCC(=O)NC(=O)NCc2ccccc2)nc(C)c1C,1,-16,.,-2,0,.
O=C(NCC[C@@H]1CC[C@H](NC(=O)C2CC2)[C@@H](CO)O1)c1cnccn1,.,.,.,.,.,2
CO[C@H]1CN(C)C(=O)c2ccc(NC(=O)C3CC3)cc2OC[C@@H](C)N(Cc2cccnc2)C[C@@H]1C,.,.,.,.,.,-3
CC1C(C#N)=C(SCC(N)=O)NC2=C1C(=O)CC(C)(C)C2 (centres undefined),19,46,-11,-1,3,6
c1ccc(N2CCN(c3ccccc3)C2c2ccncc2)cc1,1,86*,7,1,1,1
C[C@@H]1CN([C@H](C)CO)C(=O)c2cccc(NS(=O)(=O)c3ccccc3)c2O[C@@H]1CN(C)S(C)(=O)=O,.,.,.,.,.,-1
Cc1ccc2sc(NNC(=O)c3cc(=O)c4ccccc4o3)nc2c1C,.,99*,i,2,-2,2
C[C@H](CO)N1C[C@H](C)[C@H](CN(C)C(=O)c2ccncc2)Oc2cc(C3=CCCCC3)ccc2S1(=O)=O,.,.,.,.,.,-2
Nc1ncc(-c2ccccc2)c(-c2ccc(O)cc2O)n1,7,98*,-5,5,6,3
COc1ccc(NC2CCCN(C(=O)CCc3cccc(Cl)c3)C2)cc1 (centres undefined),31,.,-22,0,-1,1
CCOc1ccc(-c2nc(CSCC(=O)N3CCN(c4cccc(OC)c4)CC3)c(C)o2)cc1,.,99*,5,-6,-1,-1
COCC(=O)Nc1ccc2c(c1)C(=O)N(C)C[C@H](OC)[C@@H](C)CN(C(=O)Cc1ccccn1)[C@H](C)CO2,.,.,.,.,.,-4
Cc1ccnc(SCC(=O)c2ccc(Br)s2)n1,-3,85*,-9,1,2,0
CC1CCC(NC(=O)C2CCN(S(=O)(=O)c3ccc4nc5c(c(C(=O)O)c4c3)CC(C)CC5)CC2)CC1 (centres undefined),8,-10,20,1,0,21
CCOc1ccccc1C(=O)NC1CC2CCCC(C1)N2Cc1nnnn1Cc1ccco1 (centres undefined),-3,.,2,-1,0,.
COC(=O)/C(=N/Nc1ccc(C)cc1)N1CCCc2ccccc21,2,99*,41,-5,-1,-1
COc1ccc(C(=O)COc2ccc3ccc(=O)oc3c2)c(OC)c1,1,-2,1,0,1,1
O=C(C1CC1)N1CC(=O)N2[C@H](C1)[C@H](c1ccc(Br)cc1)[C@@H]2CO,.,.,.,.,.,1
CC1CCCC(C)N1C(=O)CSc1nc2ccccc2s1 (centres undefined),-2,98*,-18,-2,-1,.
COc1ccccc1-n1c(-c2cc(-c3ccc(F)cc3)n[nH]2)n[nH]c1=S,2,77*,-8,5,2,4
COc1ccc(N2C(=O)CSC2c2ccccc2)cc1 (centres undefined),-1,97*,60,0,1,3
CCN=c1scc(C)n1/N=C/c1ccsc1,11,99*,10,-4,-1,.
Cc1cc(C)c(S(=O)(=O)Nc2ccc(O)cc2)cc1C,8,99*,-19,-3,-1,.
SMILES,NSD2 HMT inh,ALR inh,SUMO Mot1 rescue,Glyco luc inh,CDK5 inh,CASP6 VEID inh
CN(C)c1ccc(NS(=O)(=O)c2cc3c4c(c2)CC(=O)N4CCC3)cc1,6,99*,113,1,0,-2
CCOc1cc(/C=N/Nc2nc(-c3cccs3)c(NC(C)=O)s2)ccc1O,0,95*,-6,0,2,-1
Cc1ccc(-c2ccc(/C=N/N=C3/NC(=O)C(CC(=O)O)S3)o2)c([N+](=O)[O-])c1 (centres undefined),5,99*,-13,4,-2,.
O=Cc1c(Sc2ccccn2)nc2ccccn2c1=O,4,97*,-16,5,1,.
O=C(CSc1ccc2ccccc2c1)N1CCN(c2ccc(O)cc2)CC1,3,98*,181,-4,1,3
C[C@H](CO)N1C[C@H](C)[C@H](CN(C)C)Oc2cc(-c3cccc(F)c3)ccc2S1(=O)=O,.,.,.,.,.,4
CNC(=O)c1c(NC(=O)c2nc3ccccc3s2)sc2c1CCC2,.,97*,-18,3,-1,.
COCC(=O)N1C[C@@H]2[C@H](c3ccccc31)[C@H](CO)N2Cc1ccccc1Cl,.,.,.,.,.,-1
CC(C)CNC(=O)c1cccc2c(-c3ccc(F)c(F)c3)coc12,-1,.,.,-3,.,55*
CCc1nnc2n1N=C(c1ccc([N+](=O)[O-])cc1)CS2,.,97*,-4,1,1,0
O=C(Nc1ccc2c(c1)oc1ccc(S(=O)(=O)N3CCCC3)cc12)C1CC1,0,-1,2,-3,9,.
CCOc1cc(/C=C/c2cc(C(=O)O)c3ccccc3n2)ccc1OC,-6,1,10,1,1,-4
COc1ccccc1CCC(=O)Oc1ccccc1C#N,3,85*,-5,0,0,3
O=C(NN1C(=O)/C(=C/c2ccc(O)c([N+](=O)[O-])c2)SC1=S)c1ccccc1Cl,15,10,20,-1,2,15
CCC[C@@H](CN1CCC[C@H]1CN1C(N)=NC[C@@H]1Cc1ccccc1)N1C[C@@H](Cc2ccccc2)N(CCc2ccc(Cl)c(Cl)c2)C1=N,.,-9,13,2,2,45*
Cc1ccc(NC(=S)Nc2ccc3[nH]c(=O)[nH]c3c2)cc1,.,99*,-12,0,0,1
CSc1nc(NCC(C)O)c2c3c(sc2n1)CN(C)CC3 (centres undefined),8,-19,6,6,2,-1
CC1(C)OC(=O)C(=CNCCc2ccc(O)cc2)C(=O)O1,-2,88*,154,1,0,-1
CCC(=O)N(C)C[C@H]1Oc2ncc(-c3ccccc3F)cc2C(=O)N([C@@H](C)CO)C[C@H]1C,.,.,.,.,.,-3
COc1ccc(NC(=O)Nc2ccc3c(c2)C(=O)N([C@H](C)CO)C[C@H](C)[C@@H](CN(C)Cc2ccncc2)O3)cc1,.,.,.,.,.,0
C=CCn1c(OCc2ccccc2)n[nH]c1=S,-1,96*,9,2,1,-4
Nc1ccc2nc(CCc3ccccc3)[nH]c2c1,1,99*,-20,2,-1,0
CC(=O)Nc1ccc(S(=O)(=O)Nc2ncccn2)cc1,-1,-3,3,1,0,.
Cc1ccc(S(=O)(=O)Nc2ccc3c(c2)CC(=O)N([C@H](C)CO)C[C@H](C)[C@@H](CN(C)C)O3)cc1,.,.,.,.,.,0
COc1ccc(CN(C)S(=O)(=O)c2nnc(NC(=O)c3ccccc3OC)s2)cc1OC,-3,-1,-5,0,-2,0
Cc1ccc(S(=O)(=O)N(C)C[C@@H]2Oc3ccc(N(C)C)cc3CC(=O)N([C@H](C)CO)C[C@@H]2C)cc1,.,.,.,.,.,1
CC(=O)Nc1ccc(SCC(=O)NC(=O)c2ccc(S(=O)(=O)N(C)C)cc2)cc1,-5,99*,-6,4,1,2
